Results as given in ChEMBL document CHEMBL1961873, “Compounds: GSK PKIS; Assays: Nanosyn kinase panel” (2012).

Key:
[1] = molecular target: Rho-associated protein kinase 1 (Homo sapiens) (UniProt Q13464); settings: at 1 µM;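 further: reported values are mean percent inhibition of ROCK1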
[2] = molecular target: Rho-associated protein kinase 2 (Homo sapiens) (UniProt O75116); settings: at 0.1 µM
[3] = molecular target: Rho-associated protein kinase 2 (Homo sapiens) (UniProt O75116); settings: at 1 µM
[4] = molecular target: Ribosomal protein S6 kinase alpha-1 (Homo sapiens) (UniProt Q15418); settings: at 0.1 µM
Chain of Ribosomal protein S6 kinase alpha-1 (Homo sapiens) (Q15418 whole entry): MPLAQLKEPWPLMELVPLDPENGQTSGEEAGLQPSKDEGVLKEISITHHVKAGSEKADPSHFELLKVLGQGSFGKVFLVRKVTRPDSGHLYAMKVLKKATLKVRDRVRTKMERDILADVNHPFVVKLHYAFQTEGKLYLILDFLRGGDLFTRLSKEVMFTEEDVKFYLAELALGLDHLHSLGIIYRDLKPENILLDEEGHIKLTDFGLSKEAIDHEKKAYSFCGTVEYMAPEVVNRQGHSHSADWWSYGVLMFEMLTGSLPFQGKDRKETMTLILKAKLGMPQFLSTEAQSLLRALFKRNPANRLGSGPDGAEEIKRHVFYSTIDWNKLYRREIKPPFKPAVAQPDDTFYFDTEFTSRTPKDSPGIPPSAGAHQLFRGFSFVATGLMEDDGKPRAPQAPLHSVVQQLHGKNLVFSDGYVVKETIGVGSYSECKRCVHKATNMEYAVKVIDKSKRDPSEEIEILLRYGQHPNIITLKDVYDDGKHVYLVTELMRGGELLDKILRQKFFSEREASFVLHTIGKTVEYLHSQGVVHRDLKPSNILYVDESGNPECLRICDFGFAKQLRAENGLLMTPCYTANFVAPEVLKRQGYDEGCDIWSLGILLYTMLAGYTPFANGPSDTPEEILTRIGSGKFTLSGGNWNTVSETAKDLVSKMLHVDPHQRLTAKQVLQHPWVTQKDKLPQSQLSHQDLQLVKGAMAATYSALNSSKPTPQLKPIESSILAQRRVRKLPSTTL

[5] = molecular target: Ribosomal protein S6 kinase alpha-1 (Homo sapiens) (UniProt Q15418); settings: at 1 µM
[6] = molecular target: Ribosomal protein S6 kinase alpha-3 (Homo sapiens) (UniProt P51812); settings: at 0.1 µM
[7] = molecular target: Ribosomal protein S6 kinase alpha-3 (Homo sapiens) (UniProt P51812); settings: at 1 µM
[8] = molecular target: Ribosomal protein S6 kinase alpha-2 (Homo sapiens) (UniProt Q15349); settings: at 0.1 µM
Chain of Ribosomal protein S6 kinase alpha-2 (Homo sapiens) (Q15349 whole entry): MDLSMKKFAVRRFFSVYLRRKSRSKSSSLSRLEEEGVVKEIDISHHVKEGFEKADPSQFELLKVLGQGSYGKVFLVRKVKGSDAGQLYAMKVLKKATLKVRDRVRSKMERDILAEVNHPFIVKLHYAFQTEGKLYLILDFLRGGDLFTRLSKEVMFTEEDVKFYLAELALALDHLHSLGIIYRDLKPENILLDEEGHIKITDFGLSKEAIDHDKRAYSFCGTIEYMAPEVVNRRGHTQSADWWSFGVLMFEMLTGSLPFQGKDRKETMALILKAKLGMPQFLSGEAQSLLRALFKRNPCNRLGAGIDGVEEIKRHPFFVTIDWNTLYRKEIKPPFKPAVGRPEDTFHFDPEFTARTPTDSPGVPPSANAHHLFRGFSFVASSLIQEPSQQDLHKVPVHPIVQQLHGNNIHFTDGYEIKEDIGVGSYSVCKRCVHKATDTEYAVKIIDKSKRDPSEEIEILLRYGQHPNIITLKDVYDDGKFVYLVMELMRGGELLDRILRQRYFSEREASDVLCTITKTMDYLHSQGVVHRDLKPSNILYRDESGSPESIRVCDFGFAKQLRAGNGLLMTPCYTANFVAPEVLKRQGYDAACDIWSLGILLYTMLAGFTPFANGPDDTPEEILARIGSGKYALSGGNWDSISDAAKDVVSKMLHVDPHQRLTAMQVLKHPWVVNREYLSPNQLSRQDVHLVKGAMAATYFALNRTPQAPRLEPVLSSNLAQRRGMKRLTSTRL

[9] = molecular target: Ribosomal protein S6 kinase alpha-2 (Homo sapiens) (UniProt Q15349); settings: at 1 µM
[10] = molecular target: Ribosomal protein S6 kinase alpha-6 (Homo sapiens) (UniProt Q9UK32); settings: at 0.1 µM;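 further: reported value is the mean inhibition of RSK4, from the GSK PKIS kinase inhibitor screen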
Chain of Ribosomal protein S6 kinase alpha-6 (Homo sapiens) (Q9UK32 whole entry): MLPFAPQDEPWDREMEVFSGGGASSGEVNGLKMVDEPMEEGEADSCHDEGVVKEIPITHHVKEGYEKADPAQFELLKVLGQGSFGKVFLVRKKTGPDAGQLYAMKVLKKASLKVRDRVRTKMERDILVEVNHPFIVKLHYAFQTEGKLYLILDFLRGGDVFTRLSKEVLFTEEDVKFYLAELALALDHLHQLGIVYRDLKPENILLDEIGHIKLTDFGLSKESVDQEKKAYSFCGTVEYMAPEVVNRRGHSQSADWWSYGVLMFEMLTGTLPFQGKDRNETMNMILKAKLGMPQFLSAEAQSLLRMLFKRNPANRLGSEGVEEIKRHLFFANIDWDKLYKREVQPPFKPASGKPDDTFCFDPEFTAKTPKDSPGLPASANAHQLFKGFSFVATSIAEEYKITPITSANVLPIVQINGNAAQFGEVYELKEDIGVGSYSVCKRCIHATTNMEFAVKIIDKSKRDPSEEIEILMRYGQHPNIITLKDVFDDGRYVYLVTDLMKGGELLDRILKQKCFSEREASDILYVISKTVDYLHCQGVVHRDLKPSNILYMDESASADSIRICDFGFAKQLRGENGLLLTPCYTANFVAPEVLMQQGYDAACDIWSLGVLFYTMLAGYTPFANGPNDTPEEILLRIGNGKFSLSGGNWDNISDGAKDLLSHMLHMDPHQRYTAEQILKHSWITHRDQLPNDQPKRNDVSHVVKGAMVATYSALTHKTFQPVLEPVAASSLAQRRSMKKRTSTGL

Chain of Rho-associated protein kinase 1 (Homo sapiens) (Q13464 2-1354 limits assumed): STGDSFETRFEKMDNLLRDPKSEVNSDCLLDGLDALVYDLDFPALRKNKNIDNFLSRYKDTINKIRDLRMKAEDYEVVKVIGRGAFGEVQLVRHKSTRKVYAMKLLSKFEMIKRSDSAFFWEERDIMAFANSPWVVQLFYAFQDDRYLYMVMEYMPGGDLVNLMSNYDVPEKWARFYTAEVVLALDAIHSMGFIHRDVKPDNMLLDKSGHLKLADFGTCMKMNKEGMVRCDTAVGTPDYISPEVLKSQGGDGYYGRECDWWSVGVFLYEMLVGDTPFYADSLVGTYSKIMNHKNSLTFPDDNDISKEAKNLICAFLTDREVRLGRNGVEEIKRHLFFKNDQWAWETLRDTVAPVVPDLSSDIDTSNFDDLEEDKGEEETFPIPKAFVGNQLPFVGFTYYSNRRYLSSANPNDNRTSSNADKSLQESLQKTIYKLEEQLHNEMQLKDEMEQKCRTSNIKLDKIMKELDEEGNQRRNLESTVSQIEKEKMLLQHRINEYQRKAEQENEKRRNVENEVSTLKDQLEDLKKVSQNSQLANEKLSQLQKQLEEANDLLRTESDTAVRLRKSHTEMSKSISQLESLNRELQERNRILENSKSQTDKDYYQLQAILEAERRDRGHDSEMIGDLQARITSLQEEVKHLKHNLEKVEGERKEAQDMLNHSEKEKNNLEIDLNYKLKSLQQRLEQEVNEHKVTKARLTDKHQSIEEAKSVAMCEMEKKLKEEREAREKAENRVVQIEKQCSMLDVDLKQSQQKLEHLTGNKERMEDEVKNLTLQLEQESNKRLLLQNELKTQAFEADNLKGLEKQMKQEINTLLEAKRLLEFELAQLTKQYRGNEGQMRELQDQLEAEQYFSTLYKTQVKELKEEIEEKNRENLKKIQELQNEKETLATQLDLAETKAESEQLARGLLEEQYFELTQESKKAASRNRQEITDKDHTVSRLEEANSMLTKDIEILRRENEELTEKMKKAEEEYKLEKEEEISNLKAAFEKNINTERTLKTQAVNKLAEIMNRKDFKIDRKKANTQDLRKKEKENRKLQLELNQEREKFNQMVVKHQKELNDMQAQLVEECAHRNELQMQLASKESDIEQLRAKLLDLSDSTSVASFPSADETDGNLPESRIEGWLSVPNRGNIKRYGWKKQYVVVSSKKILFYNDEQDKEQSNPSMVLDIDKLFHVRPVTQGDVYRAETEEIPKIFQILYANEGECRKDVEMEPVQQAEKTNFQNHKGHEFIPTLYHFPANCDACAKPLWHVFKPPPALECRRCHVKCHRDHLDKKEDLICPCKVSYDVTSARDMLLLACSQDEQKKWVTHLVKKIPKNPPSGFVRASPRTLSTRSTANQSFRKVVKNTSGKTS
Chain of Rho-associated protein kinase 2 (Homo sapiens) (O75116 whole entry, looked up): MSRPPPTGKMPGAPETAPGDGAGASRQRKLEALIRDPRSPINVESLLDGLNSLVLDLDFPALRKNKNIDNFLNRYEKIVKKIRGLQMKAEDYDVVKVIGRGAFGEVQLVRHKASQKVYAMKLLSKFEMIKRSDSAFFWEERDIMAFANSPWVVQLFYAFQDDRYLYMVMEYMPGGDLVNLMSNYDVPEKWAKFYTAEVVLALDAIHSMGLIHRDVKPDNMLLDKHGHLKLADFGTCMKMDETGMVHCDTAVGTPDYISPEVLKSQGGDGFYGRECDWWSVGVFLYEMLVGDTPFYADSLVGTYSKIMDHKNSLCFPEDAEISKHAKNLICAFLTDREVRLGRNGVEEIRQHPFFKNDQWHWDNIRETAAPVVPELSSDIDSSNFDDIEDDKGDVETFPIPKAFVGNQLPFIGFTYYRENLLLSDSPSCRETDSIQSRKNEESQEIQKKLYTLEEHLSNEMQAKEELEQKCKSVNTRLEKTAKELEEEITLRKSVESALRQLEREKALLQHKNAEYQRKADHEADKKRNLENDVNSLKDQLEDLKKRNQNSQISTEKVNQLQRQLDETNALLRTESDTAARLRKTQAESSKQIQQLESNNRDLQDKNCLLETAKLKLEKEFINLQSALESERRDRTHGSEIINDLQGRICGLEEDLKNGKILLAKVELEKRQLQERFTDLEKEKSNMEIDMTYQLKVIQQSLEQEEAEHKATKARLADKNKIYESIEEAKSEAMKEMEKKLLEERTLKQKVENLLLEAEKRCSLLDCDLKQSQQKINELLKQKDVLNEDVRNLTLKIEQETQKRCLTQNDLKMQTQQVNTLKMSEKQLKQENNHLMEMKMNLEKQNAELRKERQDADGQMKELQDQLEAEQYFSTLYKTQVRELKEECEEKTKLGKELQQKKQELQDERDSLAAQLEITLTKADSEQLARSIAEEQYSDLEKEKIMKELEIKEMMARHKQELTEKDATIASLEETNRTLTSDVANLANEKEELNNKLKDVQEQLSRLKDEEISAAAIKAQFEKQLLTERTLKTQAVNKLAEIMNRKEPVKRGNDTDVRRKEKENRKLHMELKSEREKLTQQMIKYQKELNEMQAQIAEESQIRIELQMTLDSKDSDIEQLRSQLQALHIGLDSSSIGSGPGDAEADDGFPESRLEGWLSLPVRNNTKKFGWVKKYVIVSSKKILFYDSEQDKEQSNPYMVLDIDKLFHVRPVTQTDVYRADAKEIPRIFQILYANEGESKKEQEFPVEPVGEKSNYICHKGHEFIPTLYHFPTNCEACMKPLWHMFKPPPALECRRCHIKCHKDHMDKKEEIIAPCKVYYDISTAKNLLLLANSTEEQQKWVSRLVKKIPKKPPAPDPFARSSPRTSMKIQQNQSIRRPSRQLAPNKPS

Row | SMILES | inhibition [1] [%] | inhibition [2] [%] | inhibition [3] [%] | inhibition [4] [%] | inhibition [5] [%] | inhibition [6] [%] | inhibition [7] [%] | inhibition [8] [%] | inhibition [9] [%] | inhibition [10] [%]
1 | COc1ccc(C2=C(N3CCc4ccccc43)C(=O)NC2=O)cc1 | 1.57 | 2.97 | 3.17 | 2.46 | 4.09 | 0.95 | 1.69 | 2.16 | 3.86 | 2.62
2 | COc1cc(N2CCN(C(C)C)CC2)ccc1Nc1nc(Nc2ccc(F)cc2C(=O)NC[C@@H](O)CO)c2cc[nH]c2n1 | 2.04 | 4.24 | 8.05 | 3.27 | 12.1 | 2.71 | 7.3 | 3.45 | 5.13 | 2.51
3 | NCc1ccc(-n2c(-c3nonc3N)nc3cnccc32)cc1 | 90.5 | 82.9 | 92.9 | 56.2 | 87.9 | 43.4 | 81.4 | 55.5 | 91.4 | 10
4 | O=C(Nc1n[nH]c2nc(-c3ccc(O)cc3)c(Br)cc12)C1CC1 | 1.33 | 4.18 | 6.43 | 7.28 | 33 | 10.3 | 44.8 | 22.4 | 70.6 | 16.4
5 | Fc1ccc(-c2ncn(C3CCNCC3)c2-c2ccnc(Oc3ccc(F)c(F)c3)n2)cc1 | 6.19 | 1.74 | 5.45 | 0.34 | 2.83 | -0.47 | 1.32 | 2.41 | 2.42 | 0.29
6 | NS(=O)(=O)c1ccc(N/N=C2\C(=O)Nc3ccc(-c4cnco4)cc32)cc1 | 37.6 | 16.3 | 58.3 | -0.32 | 3.8 | -1 | 2.65 | 1.5 | 7.28 | 0.03
7 | CCc1cccc(CC)c1/C=C/c1cncc(C(=O)NC)c1 | 1.22 | 1.66 | -0.13 | 1.4 | 0.95 | 0.3 | -0.37 | 1.51 | 0.74 | 0.65
8 | CS(=O)(=O)CCNCc1ccc(-c2ccc3ncnc(Nc4ccc(OCc5ccccc5)c(Br)c4)c3c2)o1 | 2.16 | 0.72 | 1.26 | -0.49 | 0.36 | -0.55 | -1.39 | 1.5 | 1.01 | -0.12
9 | CN(c1ccc(NC(=O)Nc2c(Cl)cccc2Cl)cc1)c1ccnc(Nc2cccc(CS(C)(=O)=O)c2)n1 | 2.01 | 3.46 | 9.15 | 2.34 | 4.66 | 2.08 | 3.81 | -2.19 | 1.78 | 0.45
10 | Fc1ccc(-c2nc3n(c2-c2ccncc2)CCS3)cc1 | 4.54 | 2.98 | 5.06 | 3.03 | 2.88 | 1.5 | 1.71 | 3.31 | 4.36 | 2.72
11 | Cc1nnc(-c2ccc(C)c(-c3ccc(C(=O)NCc4ccc(Cl)cc4)cc3)c2)o1 | 2.48 | 3.86 | 5.72 | 2.78 | 2.72 | 2 | 2.89 | 3.07 | 3.77 | 1.59
12 | CCc1nccc2c1nc(-c1nonc1N)n2CC | 11.5 | 1.91 | 17 | 5.37 | 35.2 | 2.22 | 15.6 | 3.79 | 26.9 | -0.93
13 | CN(C)c1ccc2c(c1)/C(=C/Nc1ccc(S(N)(=O)=O)cc1)C(=O)N2 | 5.77 | 5.46 | 13.3 | 1.57 | 11.6 | 2.82 | 14.7 | 5.18 | 25.9 | 4.28
14 | C/C(Nc1ccc(S(N)(=O)=O)cc1)=C1/C(=O)Nc2ccccc21 | 5.13 | 2.95 | 9.54 | 1.62 | 14.5 | 1.49 | 14.6 | 2.22 | 23.4 | 2.94
15 | FC(F)(F)c1cccc(Nc2nccc(-c3cnn4nc(-c5ccccc5)ccc34)n2)c1 | 0.48 | 1.21 | 0.98 | 1.01 | 1.56 | 1.05 | 1.35 | 1.39 | 2.04 | 1.3
16 | O=C1NC(=O)C(c2cccc(Cl)c2)=C1Nc1ccc(Cl)c(C(=O)O)c1 | 0.78 | 1.95 | 4.98 | 1.51 | 2.92 | 1.25 | 1.6 | 1.79 | 1.6 | 1.24
17 | O=C(Nc1ccc(Oc2ccc3[nH]c(NC(=O)c4ccccc4)nc3c2)cc1)Nc1cc(C(F)(F)F)ccc1F | 6.36 | 3.35 | 8.83 | 1.17 | 5.03 | 0.81 | 1.47 | 3.12 | 20.5 | 1.69

Row | SMILES | inhibition [1] [%] | inhibition [2] [%] | inhibition [3] [%] | inhibition [4] [%] | inhibition [5] [%] | inhibition [6] [%] | inhibition [7] [%] | inhibition [8] [%] | inhibition [9] [%] | inhibition [10] [%]
18 | NC(=O)c1cc(-c2ccncc2)cc(-c2ccccc2)c1N | 6.72 | 3.44 | 9.1 | 1.01 | -1.21 | 1.46 | 1.47 | 3.07 | 2.57 | 2.79
19 | N#Cc1ccc(Oc2nccc(-c3c(-c4ccc(F)cc4)ncn3C3CCNCC3)n2)cc1 | 4.31 | 2.81 | 4.38 | 0.36 | 1.46 | 1.39 | 1.85 | 2.38 | 3.07 | 0.67
20 | CCC(=O)Nc1ccc(C)c(-c2ccc(C(=O)NCC3CC3)cc2)c1 | 4.2 | 2.63 | 3.64 | 0.56 | 0.53 | 0.82 | 0.79 | 1.75 | 2.09 | 0.01
21 | C#Cc1cccc(Nc2ncnc3ccc(OCCCCNCCS(C)(=O)=O)cc23)c1 | 2.52 | 3.83 | 6.92 | 3.85 | 5.51 | 2.14 | 3.87 | 3.31 | 4.55 | 1.75
22 | Cc1ccc(C(=O)NC(C)C)cc1-c1ccc(C(=O)NCC2CC2)cc1 | -0.1 | -1.71 | -1.76 | 1.38 | -0.32 | 1.65 | 1.68 | -0.25 | 0.47 | -0.44
23 | COc1ccc(-c2ccc3c(NC(=O)C4CC4)n[nH]c3n2)cc1 | -0.75 | 1.6 | 3.71 | 0.22 | 2.59 | 1.62 | 3 | 1.1 | 1.69 | 0.83
24 | O=C1Nc2ccc(I)cc2C1=Cc1cc(Br)c(O)c(Br)c1 | 2.32 | 2.42 | 4.03 | 0.5 | 2.27 | 1.27 | 1.7 | 2.5 | 3.82 | 1.37
25 | Nc1nccc(-c2c(-c3ccc(F)cc3)ncn2C2CCC(O)CC2)n1 (stereo not given) | 0.73 | -1.47 | -1.96 | -0.24 | 2.78 | -0.92 | -0.98 | -0.62 | 0.59 | -0.21
26 | COc1cc2ncn(-c3cc(OCc4ccccc4C(F)(F)F)c(C(C)=O)s3)c2cc1OC | 2.18 | 1.87 | 2.95 | 1.38 | 2.01 | 0.97 | 1.14 | 2.48 | 2.5 | 1.64
27 | CS(=O)(=O)CCNCc1cc(-c2cc3c(Nc4ccc(OCc5cccc(F)c5)c(Cl)c4)ncnc3s2)cs1 | 4.5 | 3.92 | 5.77 | -0.03 | 1.94 | 1.24 | 1.57 | 3.28 | 2.95 | 0.77
28 | NC(=O)c1ccc(Oc2nccc(-c3c(-c4ccc(F)cc4)ncn3C3CCNCC3)n2)cc1 | 3.99 | 3.87 | 4.42 | 2.06 | 1.84 | -0.35 | 0.53 | 3.21 | 4.43 | 1.77
29 | NC(=O)c1cc(-c2ccc(F)cc2)cc(-c2ccncc2)c1N | 1.76 | 2.33 | 6.23 | 1.16 | 2.59 | 0.17 | 1.79 | 1.82 | 2.97 | 0.55
30 | Cc1ccc(C(=O)NC2CCC2)cc1-c1ccc(C(=O)NCC2CC2)cc1 | 1.32 | 1.03 | -0.46 | 1.52 | 1.45 | 0.97 | 1.47 | 1.58 | 2.68 | 1.63
31 | COc1cc(Nc2ncc(-c3ccccc3)o2)cc(OC)c1OC | 1.85 | -0.74 | 3.74 | 0.23 | 3.07 | 0.02 | 2.83 | 0.65 | 6.88 | 0.47
32 | COc1cccc(-n2cnc3c(N/N=C/c4ccncc4)ncnc32)c1 | 1.07 | 3.27 | 6.91 | 2.62 | 4.66 | 2.12 | 4.76 | -0.37 | 0.82 | -0.06
33 | NS(=O)(=O)c1ccc(N/N=C2\C(=O)Nc3ccc(C(=O)NCCCn4ccnc4)cc32)cc1 | 8.77 | 5.67 | 25.4 | 2.58 | 7.85 | 2.08 | 9.61 | 3.97 | 12.8 | 3.05
34 | Fc1ccc(-c2ncn(C3CCNCC3)c2-c2ccnc(Oc3ccc4c(c3)OCO4)n2)cc1 | 5.2 | 4.88 | 8.46 | 1.84 | 3.67 | -0.4 | 2.18 | 2.81 | 4.39 | 0.63
